Screening results from PubChem BioAssay.
A selection: hits, their analogues and other compounds. The true share with any hit is near 7.5%.
Gal4-VP16 FLuc: Gal4-VP16 reporter inhibition counter-screen. Drosophila S2 Gal4-VP16 UAS-luciferase, luminescence, 20 h. Potency, µM (doses to about 53.6 µM), for inactives: top-dose activity, negative = inhibition, usual class: inhibitors. 3.5% of 310,000 active;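 also: Gal4-VP16 expression switched on by copper sulfate through the metallothionein promoter; potency is read from the fitted curve at half-maximal effect; nearly all actives have a fitted effect of over 50% in size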
ELG1 repair inh: blocks ELG1-dependent DNA repair in HEK293T cells | Potency, µM (doses to about 46.1 µM), inactives show top-dose activity change, negative = inhibition, hits mostly inhibitors | AID 504467 | 2.3% of 330,000 active | HEK293T ELG1-luciferase reporter, luminescence, 16 h; DNA damage induced by 5-fluorouridine; also: potency is read from the fitted curve at half-maximal effect; nearly all actives have a fitted effect of over 55% in size
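HEK293T cells expressing luciferase-tagged ELG1 (2,000/well) received 5-Fluorouridine plus compound or DMSO for 16 hr at 37 °C. Luciferase was read by ONE-Glo luminescence after 30 min at room temperature.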
RORg inh: inhibitors of mouse ROR gamma transcriptional activity. Potency, µM (series often up to 53.6 µM), without a hit: at the top dose activity change, negative = inhibition, most hits filed as inhibitors. Drosophila S2 Gal4-RORgamma UAS-luciferase reporter, 20 h. 5.4% of 310,000 active. P51450; also: potency is read from the fitted curve at half-maximal effect; nearly all actives have a fitted effect of over 60% in size
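Read-out: Photinus luciferase luminescence; inhibitors lower reporter signal. Insect Schneider cells with Gal4-ROR gamma fusion under metallothionein promoter, UAS reporter; 700 uM final copper sulfate induction, 20 hr, ambient temperature.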
B2AR arrestin: beta2AR (human) beta-arrestin recruitment activity; 0.02% of 330,000 active; beta-arrestin recruitment to beta2AR, cell-based reporter; P07550; Potency, µM (titrated, usually from 46.1 µM), inactives show at the top dose activation, usual class: activators;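 also: potency is read from the fitted curve at half-maximal effect; 0% = DMSO controls and full agonism = EC100 isoproterenol or metaproterenol; nearly all actives have a fitted effect of over 65% in size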
Target sequence (P07550 whole entry, looked up): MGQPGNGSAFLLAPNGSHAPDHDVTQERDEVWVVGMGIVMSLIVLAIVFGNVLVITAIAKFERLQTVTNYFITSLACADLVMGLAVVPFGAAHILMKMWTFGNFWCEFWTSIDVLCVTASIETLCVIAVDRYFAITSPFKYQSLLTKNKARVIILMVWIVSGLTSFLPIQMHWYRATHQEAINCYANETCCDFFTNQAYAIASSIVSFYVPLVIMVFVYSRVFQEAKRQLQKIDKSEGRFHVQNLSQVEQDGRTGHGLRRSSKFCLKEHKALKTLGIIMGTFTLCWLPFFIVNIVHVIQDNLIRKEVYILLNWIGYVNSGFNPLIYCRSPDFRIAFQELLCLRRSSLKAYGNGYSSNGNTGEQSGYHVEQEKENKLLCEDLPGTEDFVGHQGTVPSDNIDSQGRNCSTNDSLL
TSHR antag: human thyrotropin receptor antagonism. P16473. TSHR-expressing cells, TSH-stimulated cAMP HTRF, 2 h; active compounds read low. activity change, negative = inhibition, % at 11.5 µM. 0.2% of 330,000 active. AID 504810;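 active = activity change below a set negative limit, meaning inhibition stronger than a set level, cut at about -70% in these data; inconclusive = activity change between two set negative limits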
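TSHR-expressing cells were treated with compounds, then stimulated with TSH at EC80 (4nM final) for 2 hours at 37 deg C. Cellular cAMP was measured by HTRF competition between lysate cAMP and cAMP-d2 for a cryptate-labelled anti-cAMP antibody.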
* = called active by the depositor; ? = inconclusive; . = not tested or not shown. Unless noted, calls follow the shape of the dose curve; as a rule, active = well fitted curve in the direction sought with a large enough effect; inconclusive = small, poorly fitted or top-dose-only effect, or another doubt; inactive = no such curve, though single readings can be large; an effect the other way counts as inactive or inconclusive. Unless noted, % is scaled to controls: 0 for no effect and ±100 for the full control effect.

SMILES	Gal4-VP16 FLuc	ELG1 repair inh	RORg inh	B2AR arrestin	TSHR antag
O=C(Nc1nnc(-c2cccs2)o1)c1cccc(C(F)(F)F)c1	0.11µM*	14%	0.11µM*	-3%	-9
CCOC(=O)N1CCC(NC(=O)CSCc2nc(-c3ccccc3Cl)oc2C)CC1	-10%	?	14%	4%	-6
COc1ccccc1CN1CC[C@@]2(CCCN(C(=O)c3c(C)noc3C)C2)C1	-4%	.	-6%	.	.
COC(=O)C1(C)C=C(Nc2ccc(OC)cc2)C(=O)N1c1ccc(OC)cc1 (stereo unspecified)	3%	.	-18%	.	.
Cc1ccsc1C(=O)NNC(=O)c1cccc(S(=O)(=O)N2CCCC2)c1	.	16%	.	0%	6
CCCC(=O)NC(c1ccc(C(C)C)cc1)c1ccc2cccnc2c1O (stereo unspecified)	2.8µM*	-10%	2.2µM*	0%	-5
CCN(CC)c1ccc(/C=N/N=C(c2ccccc2)c2ccccc2)c(O)c1	20µM*	-8%	?	-1%	-12
CC(NC(=O)c1cc(COc2ccc3ncccc3c2)on1)c1ccc(F)cc1 (stereo unspecified)	7.1µM*	?	?	0%	-27
Cc1ccc(/C([O-])=C(/C(=S)NCc2ccco2)[n+]2ccccc2)cc1	8%	-12%	-24%	-1%	-3
COc1ccc(CS(=O)(=O)/C(Cl)=C(/Cl)C(=O)Nc2ccc(OC)nc2)cc1	3.2µM*	?	5µM*	-1%	-43
Brc1ccc2ncnc(NCc3ccco3)c2c1	?	8.2µM*	-32%	0%	-22
COc1cc2nccc(Oc3ccc(NC(=O)Nc4ccc(F)cc4F)c(F)c3)c2cc1OC	?	.	-41%	.	.
O=C(NC(=S)N1CCN(c2ccc(O)cc2)CC1)c1cccs1	2.8µM*	13µM*	3.5µM*	4%	2
O=C(CSc1ccccc1)N/N=C/c1ccccc1O	1.6µM*	-8%	0.63µM*	0%	8
Cc1ccc(-c2nnc(SCCC(=O)N3CCOCC3)o2)cc1	-4%	?	6.3µM*	0%	-5
CCNc1nc(NCC)nc(N/N=C(\C)c2ccc(OC)cc2)n1	?	?	7.1µM*	0%	-4
CCOC(=O)N1CCN(C(=O)c2ccc3nc(-c4ccccc4)c(-c4ccccc4)nc3c2)CC1	-5%	23µM*	-6%	0%	5
CCCCOc1ccc(C(=O)NNC(=S)NC(=O)CC)cc1	?	?	-29%	0%	10
COc1ccc2c(c1)O[C@H](c1ccc3c(c1)OCO3)[C@@H](OC(=O)NCc1ccco1)C2=O	-14%	.	?	.	.
CSc1ccc(/C=N/NC(=O)c2ccc(O)cc2)cc1	2.2µM*	?	0.56µM*	-1%	31
Nc1ccc(N2CCN(c3ccc(F)cc3)CC2)cc1	-20%	6.5µM*	7%	0%	-1
CNC(=S)N/N=C/c1cn(CCOc2ccc(OC)cc2)c2ccccc12	3.2µM*	?	2.2µM*	-1%	-7
O=S1(=O)NCC23CCC(CC21)O3 (stereo unspecified)	18%	.	-3%	.	.
CCCCCCCCCCCC(CC1OC(=O)C1CCCCCC)OC(=O)C(CC(C)C)NC=O (stereo unspecified)	4%	.	-2%	.	.
COc1cc(-c2nnc3n2CCCCC3)cc(OC)c1OC	7%	?	0%	0%	-4
CC(C)n1c(SCC(=O)Nc2nc3c(s2)CCCC3)nc2c1c(=O)n(C)c(=O)n2C	-5%	18µM*	?	0%	-19
Cn1c(=O)c(/C=C/c2ccccc2)nc2ccccc21	13%	?	?	0%	-15
CCOC(=O)c1sc(NC(=O)Nc2ccccc2Cl)cc1C	?	?	?	-1%	0
